Screening results: PubChem BioAssay, several laboratories
TcdB inh – blocks C. difficile toxin B glycohydrolase activity; P18177; TcdB glycohydrolase enzymatic assay, plate reader; inhibition, % at 9.99 µM; hit rate 0.24% among 350,000; in the data active = inhibition above about 10%
MazEF act – activators of E. coli MazEF toxin-antitoxin RNase; P0AE70; FAM/BHQ RNA-DNA oligo cleavage fluorescence, 5 h; activation, % at 20 µM; hit rate 0.32% among 350,000; AID 504720; in the data active = activation above about 50%
Target sequence (P0AE70 whole entry, looked up): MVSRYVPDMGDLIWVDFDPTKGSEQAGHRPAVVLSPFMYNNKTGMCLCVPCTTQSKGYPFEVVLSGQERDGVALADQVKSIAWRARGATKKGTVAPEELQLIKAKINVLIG
Rv3671c protease – inhibitors of M. tuberculosis serine protease Rv3671c; hit rate 0.048% among 320,000; inhibition, % at 5.96 µM; AID 2606; in the data active = inhibition above about 38%;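 note: extracellular domain of Rv3671c used as enzyme; 0% = enzyme with DMSO and 100% = no enzyme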
Target sequence (P9WHR9 whole entry, looked up, the tested form may be a part): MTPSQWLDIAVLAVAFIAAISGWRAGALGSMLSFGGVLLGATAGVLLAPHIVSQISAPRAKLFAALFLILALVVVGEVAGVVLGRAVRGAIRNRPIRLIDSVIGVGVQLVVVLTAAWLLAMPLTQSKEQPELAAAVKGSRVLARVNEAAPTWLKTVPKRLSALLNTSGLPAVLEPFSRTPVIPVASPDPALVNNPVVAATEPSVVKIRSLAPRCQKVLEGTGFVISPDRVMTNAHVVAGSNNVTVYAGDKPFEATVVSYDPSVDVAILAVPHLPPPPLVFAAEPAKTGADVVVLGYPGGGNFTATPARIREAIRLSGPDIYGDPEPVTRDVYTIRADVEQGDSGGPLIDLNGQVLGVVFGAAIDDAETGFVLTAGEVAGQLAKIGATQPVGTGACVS
Mtb betalactam – beta-lactam sensitization of Mtb H37Rv. M. tuberculosis H37Rv growth with meropenem, percent inhibition. inhibition, % at 25 µM. hit rate 0.27% among 330,000. AID 434955;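 note: growth measured after seven days incubation then overnight dye step; 0% = bacteria only wells and 100% = bacteria with antibiotic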
RecA splice inh – inhibitors of M. tuberculosis RecA intein splicing | P9WHJ3 | cell-free RecA intein splicing, fluorescence | inhibition, % (test concentration not listed) | hit rate 0.75% among 290,000 | AID 2221; in the data active = inhibition above about 30%;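 note: 0% = vehicle wells and 100% = reference inhibitor control wells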
Mtb UGM inh – Mtb UDP-galactopyranose mutase inhibition. purified UGM, fluorescence polarization probe displacement. inhibition, % at 10 µM. hit rate 0.06% among 320,000. AID 504406; in the data active = inhibition above about 10%, passing the limit was not always enough
GFP chromophore – counter-screen GFP chromophore formation inhibition; shares compounds with RecA splice inh; cell-free GFP chromophore formation, fluorescence; EC50, µM; hit rate 83% among 2,100
The depositor's hits bear a star; / = no result given. In the library only some 0.97% were active in any assay of this set; here they are far more common. Unless noted, the rule behind the calls is not given here.

SMILES | TcdB inh | MazEF act | Rv3671c protease | Mtb betalactam | RecA splice inh | Mtb UGM inh | GFP chromophore
CC(C)c1[nH]nc2c1C1(CCN(Cc3ccccc3)CC1)C(C#N)=C(N)O2 | / | 6 | -2 | 1 | 68* | 1 | 21*
CC(C)NC(=O)N1[C@H](CO)[C@H](c2ccccc2)C12CN(C(=O)c1ccccn1)C2 | 0 | / | / | / | / | / | /
C[C@H](O)C#Cc1cnc2c(c1)C(=O)N([C@@H](C)CO)C[C@@H](C)[C@H](CN(C)C(=O)Cc1ccncc1)O2 | -1 | / | / | / | / | / | /
Cn1c(-c2ccccc2)c(CCO)c2ccccc21 | / | 2 | -5 | 52 | 1 | 2 | /
Cc1ccc(-c2[nH]nc3c2C(c2cccnc2)C(C#N)=C(N)O3)cc1 (configuration not stated) | / | 6 | -4 | -9 | 69* | 1 | 13*
COc1ccccc1-c1cc(C(F)(F)F)nc(S(C)(=O)=O)n1 | / | 5 | 3 | 1 | 50* | 0 | 31*
Cc1noc(C)c1NC(=O)Nc1ccc2c(c1)CC(=O)N([C@@H](C)CO)C[C@H](C)[C@@H](CN(C)Cc1ccc(C(=O)O)cc1)O2 | 1 | / | / | / | / | / | /
COc1ccc(C2C(C#N)=C(N)Oc3c2c(-c2ccccc2)nn3-c2ccccc2)c(OC)c1OC (configuration not stated) | / | 6 | -14 | -9 | 6 | / | /
CCn1c(C)nc2cc(-c3nnc(-c4c(-c5ccccc5)noc4C)o3)ccc21 | / | 5 | -30 | 14 | 4 | -1 | /
Nn1cnnc1N/N=C/c1ccc(Cl)c([N+](=O)[O-])c1 | 0 | 3 | -144 | -5 | 59* | 2 | 25*
COc1cc(/C=C(\C#N)c2nc3ccccc3o2)ccc1O | -2 | -354 | 1 | -8 | 34* | -29 | 17*
C#CCOc1ccc(OC)cc1C(c1c(C)[nH][nH]c1=O)c1c(C)[nH][nH]c1=O | / | 6 | / | -2 | 95* | 1 | 0.41*
Cc1ccc(C)c(S(=O)(=O)Nc2ccc(O)c3ccccc23)c1 | 0 | 1 | -13 | 7 | 95* | 1 | 0.23*
CCn1nc(-c2ccccc2)c2nc3ccccc3nc21 | / | 786* | 3 | -4 | -30 | 9 | /
Cc1noc2ncnc(Sc3ccc(Br)cc3)c12 | 2 | 3 | -10 | 100 | 37* | 0 | 31*
Cc1ccc(C)c(C(=O)COC(=O)c2cccc(N3C(=O)c4c(C)nc5ccccc5c4C3=O)c2)c1 | / | 1 | 0 | -6 | 1 | 4 | /
CCCCCCCCCCC[N+](C)(C)CC/C=C1/c2ccccc2Sc2ccc(Cl)cc21 | / | -58 | 3 | 100 | 63* | -4 | 9.5*
CS(=O)(=O)c1nc(-c2ccco2)cc(C(F)(F)F)n1 | / | / | -2 | 100 | 40* | 6 | >38
CC1=NN(c2ccc(Cl)cc2)C(=O)C1 | -2 | -2 | -186 | 1 | 96* | 0 | 3.5*
Cc1[nH]c(-c2ccc(F)cc2)cc1C(=O)N1CCN(c2ccccc2)CC1 | 21* | -7 | / | 25 | 1 | 4 | /
CN1/C(=C/C(=O)c2nc(S(C)(=O)=O)ncc2Cl)C(C)(C)c2ccccc21 | / | 10 | -6 | 96 | 77* | -1 | 6.3*
CC(C)C#Cc1ccc([C@@H]2[C@H]3CN(C(=O)C4CCCCC4)CC(=O)N3[C@H]2CO)cc1 | 2 | / | / | / | / | / | /
CN1C(=S)N(c2cccnc2)C(=O)/C1=C\c1ccc(N(C)C)cc1 | -2 | -90 | / | / | 1 | / | /
Cc1cc(C)n(-c2ccc([N+](=O)[O-])cc2)n1 | 0 | -10 | -13 | -5 | 43* | -4 | >38
O=C(CSc1c2c(nc3cc(Cl)ccc13)CCCC2)NCc1ccco1 | / | -3 | -4 | 2 | 30* | 4 | >38
SMILES | TcdB inh | MazEF act | Rv3671c protease | Mtb betalactam | RecA splice inh | Mtb UGM inh | GFP chromophore
CC1=NN(c2ccccc2)C(=O)/C1=C\c1cc(C)n(-c2ccccc2)c1C | -1 | 2 | -8 | -3 | 0 | 2 | /
COc1ccc(C(=O)c2c(C(F)(F)F)oc3c2C(=O)c2ccccc2C3=O)cc1 | / | 14 | -65 | 68 | 87* | 1 | 0.13*
COc1cc(-c2cc(C(=O)Nc3c(Cl)cc(Cl)cc3Cl)c3ccccc3n2)cc(OC)c1OC | 0 | -7 | -13 | 5 | -9 | 3 | /
CN1c2ccc(-c3ccc(F)cc3)cc2[C@@H]2[C@@H](CCN2C(=O)C2CCOCC2)[C@@H]1CO | 9 | / | / | / | / | / | /
Cc1ccc(NC(=O)C2=C(c3ccccc3)S(=O)(=O)CCS2(=O)=O)cc1 | 1 | -9 | -2 | 7 | 94* | -4 | 1.9*
CCCCCOc1ccc(/C=c2\sc3nc(=O)c(-c4ccccc4)nn3c2=O)cc1OC | 1 | 44 | 4 | -6 | -4 | 1 | /
COc1ccc(N2C(=O)C(Cl)=C(N3CCN(Cc4ccccc4)CC3)C2=O)cc1 | 1 | -12 | / | / | 69* | / | 7.1*
COc1ccc(OC)c(NC(=O)Nc2ccc(O)c3ccccc23)c1 | 0 | -5 | -96 | 4 | 78* | 1 | 1.2*
C[C@@H]1CN([C@@H](C)CO)C(=O)c2cc(-c3cncnc3)cnc2O[C@H]1CN(C)CC1CCOCC1 | -2 | / | / | / | / | / | /
C[C@H](CO)N1C[C@H](C)[C@@H](CN(C)Cc2ccccc2)Oc2ccc(NS(=O)(=O)c3ccccc3)cc2CC1=O | 0 | / | / | / | / | / | /
CC(C)NC(=O)Nc1ccc2c(c1)C(=O)N([C@H](C)CO)C[C@H](C)[C@@H](CN(C)CC1CCCCC1)O2 | 0 | / | / | / | / | / | /
Cc1ccc(/C=C2\Oc3cc(OC(=O)N4CCOCC4)ccc3C2=O)cc1 | / | 5 | 2 | 4 | -1 | 0 | /
Cc1ccc(S(=O)(=O)N[C@@H](Cc2ccccc2)C(=O)CCl)cc1 | 2 | 3 | 10 | 0 | 93* | 0 | 1.9*
Cc1cccc(Nc2nc(NCc3ccco3)c3ccccc3n2)c1 | 0 | 14 | 34 | 100 | 33* | -2 | 15*
COc1ccc(/C=C2/C(=O)N(Cc3ccccc3)N=C2C)cc1 | 0 | -3 | -59 | 2 | 59* | -2 | 7.3*
Cc1ccccc1Cn1nnc2c1C(=O)c1ccccc1C2=O | / | 12 | -12 | 6 | / | 0 | /
Cn1c(-c2ccccc2)c(C(=O)CCl)c2ccccc21 | 1 | -10 | / | / | 42* | / | 14*
